eLon inh – inhibits E. coli Lon protease | purified E. coli Lon protease, fluorescence polarization | inhibition, % at 7.94 µM | actives 0.42% (n = 360,000) | AID 602123; in the data active means inhibition above about 13%, passing the limit was not always enough;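 further: 0% = enzyme with probe and DMSO and 100% = no enzyme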
GLD-1 TGE inh – GLD-1-TGE RNA interaction inhibition (C. elegans) | purified GLD-1 + fluorescein TGE RNA, fluorescence polarization | actives 0.44% (n = 320,000) | Q17339 | AID 2280 | inhibition, % at 5.96 µM;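 active means percent inhibition above a per-plate cutoff, the plate mean of test compounds plus 3 SD, cut at about 30% in these data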;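 further: 0% = DMSO wells with GLD-1 and probe and 100% = wells lacking GLD-1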
Bcl-xL primary – blocks human Bcl-xL binding to Bim BH3 peptide. Q07817. GST-Bcl-xL / FITC-Bim BH3 peptide fluorescence polarization. inhibition, % at 10.9 µM. actives 0.7% (n = 320,000). AID 2129;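 active means inhibition above the mean of all tested compounds plus 3 SD, cutoff set per campaign, cut at about 30% in these data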;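 further: 0% = DMSO wells and 100% = unlabeled Bim-BH3 peptide competitor; inhibitors lower millipolarization by displacing the labeled peptide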
Target sequence (Q07817 whole entry, looked up): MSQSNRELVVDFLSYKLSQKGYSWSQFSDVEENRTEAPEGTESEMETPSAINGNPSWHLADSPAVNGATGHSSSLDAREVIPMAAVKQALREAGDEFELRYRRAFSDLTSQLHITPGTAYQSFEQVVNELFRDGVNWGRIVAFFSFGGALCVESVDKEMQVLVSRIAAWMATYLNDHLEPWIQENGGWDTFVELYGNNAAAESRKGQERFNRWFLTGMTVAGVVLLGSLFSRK
EBV gp42 block – EBV gp42 inhibition; Fluorescence polarization binding assay, mP read-out; inhibition, % (tested at 21.74 µM); actives 0.42% (n = 220,000); in the data active means inhibition above about 50%
MEX-5 binding – C. elegans MEX-5 TCR-2 RNA binding activity; Q9XUB2; MEX-5/FITC-TCR2 RNA binding, fluorescence polarization; stronger effect = lower value; activity score (negative = inhibition of binding), % at 10 µM; actives 0.38% (n = 300,000); AID 1832;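 active means inhibition past about -25% in most replicates, and total fluorescence under double the plate's negative control median, limit read from the data; inconclusive means replicates evenly split on the limit, or fluorescence at least double controls; inactive means too little inhibition in most replicates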;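 further: 0% = DMSO and -100% = 5 µM competing unlabeled TCR2 RNA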
Target sequence (Q9XUB2 whole entry, looked up): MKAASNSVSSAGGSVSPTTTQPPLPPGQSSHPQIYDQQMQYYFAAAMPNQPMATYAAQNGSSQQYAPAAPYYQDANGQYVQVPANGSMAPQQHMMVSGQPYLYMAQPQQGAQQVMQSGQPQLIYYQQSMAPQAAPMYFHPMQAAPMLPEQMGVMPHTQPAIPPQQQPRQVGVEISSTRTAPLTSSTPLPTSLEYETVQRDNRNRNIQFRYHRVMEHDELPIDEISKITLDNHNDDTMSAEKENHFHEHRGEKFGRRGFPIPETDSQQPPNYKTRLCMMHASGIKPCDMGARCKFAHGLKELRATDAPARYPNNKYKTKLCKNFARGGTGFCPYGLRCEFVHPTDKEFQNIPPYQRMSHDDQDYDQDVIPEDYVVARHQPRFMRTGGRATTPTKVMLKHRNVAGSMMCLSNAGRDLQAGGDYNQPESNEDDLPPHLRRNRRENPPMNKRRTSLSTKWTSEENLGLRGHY
MCL1 BIM primary – inhibitors of human MCL1 binding to BIM-BH3 peptide; Q07820; GST-MCL1 / FITC-Bim-BH3 fluorescence polarization; inhibition, % at 10.9 µM; actives 0.68% (n = 320,000); AID 2057;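 active means inhibition above the mean inhibition of all tested compounds plus 3 SD, set per campaign, cut at about 40% in these data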;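 further: 0% = DMSO wells and 100% = unlabeled Bim-BH3 peptide control; higher means more loss of mP so more displacement of Bim peptide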
Bcl-xL conf – Bcl-xL (human) inhibition, MCL1 counter-screen confirmation | shares compounds with MCL1 BIM primary | GST-Bcl-xL / FITC-Bim BH3 peptide FP binding | inhibition, % at 10.9 µM | actives 54% (n = 1,700) | AID 2166;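 active means inhibition above a cutoff equal to the mean inhibition of all tested compounds plus 3 SD, cut at about 30% in these data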;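 further: 0% = DMSO wells and 100% = unlabeled Bim BH3 control peptide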
MCL1 inh confirm – confirmation of human MCL1 and BIM-BH3 interaction inhibitors. shares compounds with MCL1 BIM primary. GST-MCL1 / FITC-Bim-BH3 fluorescence polarization. inhibition, % at 10.9 µM. actives 61% (n = 1,700). AID 2168;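 active means inhibition above the average of all tested compounds plus 3 SD, cut at about 40% in these data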;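 further: 0% = DMSO wells and 100% = unlabeled Bim-BH3 control peptide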
Numbers without * were called inactive; i = inactive; ? = inconclusive; / = not tested or not shown; + = active, no number. Most compounds without a hit are left out; they make up all but 1.4% or so of the library.

SMILES	eLon inh	GLD-1 TGE inh	Bcl-xL primary	EBV gp42 block	MEX-5 binding	MCL1 BIM primary	others
CCOc1ccc(S(=O)(=O)NCCC(=O)N(C)CC(=O)Nc2ccc(N3CCOCC3)cc2)cc1	3.6	8.5	3.5	/	-0.6	3.2
COCCCNC(=O)c1ccc2c3c(onc13)-c1ccccc1C2=O	2.4	196.8*	+	183.8*	-78.9*	+	Bcl-xL conf=+;MCL1 inh confirm=+
O=C(c1cccn2c(=O)c3cc4ccccc4cc3nc12)N1CCN(c2ccccc2)CC1	/	12.9	32.7*	0.2	-2.6	31.3
O=C1c2ccccc2C(=O)N1Cc1ccco1	-2.1	-3.0	4.4	-2.9	0.4	-1.5
C[C@@H]1CCCCO[C@H](CN(C)Cc2ccc(C(=O)O)cc2)[C@H](C)CN([C@@H](C)CO)C(=O)c2cc(NC(=O)Nc3ccc(C(F)(F)F)cc3)ccc2O1	1.1	/	/	/	/	/
CCOC(=O)c1ccc(NC(=O)CSc2nc(C)cc(=O)[nH]2)cc1	-8.5	0.7	13.6	24.4	1.9	40.9*	Bcl-xL conf=22.6;MCL1 inh confirm=50.7*
COc1ccc(OC)c2c1C(=O)C(Cl)=C(Cl)C2=O	7.3	17.6	39.0*	-38.6	-1.9	70.8*	Bcl-xL conf=47.0*;MCL1 inh confirm=65.2*
Cc1cc(C)cc(OCC(=O)NNC(=O)c2cc(C)[nH]n2)c1	13.3	-5.6	0.3	-9.4	-3.1	11.6
COC(=O)C1=C(C)N(CC(C)C)C(=O)/C1=C\c1cccs1	4.0	1.6	3.3	6.2	-1.8	2.0
Cc1cc(C)nc(SCc2ccc(C(=O)NN=C3CCCC3)cc2)n1	1.3	9.5	1.3	-11.1	-2.4	2.1
O=C(O)c1cccc(-n2cccc2/C=C/[N+](=O)[O-])c1	-11.1	19.5	43.8*	2.1	-35.6*	71.7*	Bcl-xL conf=41.1*;MCL1 inh confirm=57.5*
CC1(C)CC(NS(=O)(=O)c2ccc(S(N)(=O)=O)cc2)CC(C)(C)N1	10.2	88.8*	96.8*	/	-8.0	117.7*	Bcl-xL conf=10.9;MCL1 inh confirm=4.0
COC(=O)c1ccc(C2Nc3ccc(/C(C)=N/NC(=O)C(OC)c4ccccc4)cc3C3C=CCC32)cc1 (stereo not given)	1.9	10.0	33.9*	/	0.1	61.3*
CCOC(=O)C1=C(CSc2nc3c(cc2C#N)CN(C)CC3)OC(N)=C(C#N)C1c1ccc(Cl)cc1 (stereo not given)	-19.6	33.5*	39.9*	-15.1	0.7	52.5*	Bcl-xL conf=40.9*;MCL1 inh confirm=43.8*
O=C(O)Cc1ccc(N=Nc2c(O)c(C(=O)O)cc3ccccc23)cc1	15.3	5.7	25.8	-2.1	-1.9	43.2*	Bcl-xL conf=37.3*;MCL1 inh confirm=70.3*
O=C(CCN1C(=O)/C(=C\C=C\c2ccccc2)SC1=S)Nc1ccccc1C(=O)O	-28.8	-0.8	24.6	/	0.1	42.6*	Bcl-xL conf=15.3;MCL1 inh confirm=11.5
Cc1cccc(C)c1OCc1cc(C(=O)N2CCC(C3CCCCC3)C2)no1 (stereo not given)	-0.7	3.8	0.1	/	1.6	-5.6
CCCC(=O)OCCNc1cc(SCc2ccco2)c2nonc2c1[N+](=O)[O-]	-6.9	5.2	22.6	-3.5	-2.5	42.8*	Bcl-xL conf=7.2;MCL1 inh confirm=11.3
Cc1ccccc1NC(=O)CSc1ccsc1[N+](=O)[O-]	-1.1	3.6	18.3	70.4*	-1.0	67.1*	Bcl-xL conf=32.0*;MCL1 inh confirm=89.9*
O=C(O)CC(C(=O)O)N1C(=O)/C(=C/C=C/c2ccco2)SC1=S (stereo not given)	1.3	12.2	41.5*	-11.3	-65.6*	75.2*	Bcl-xL conf=21.6;MCL1 inh confirm=32.2
CCN(CC)S(=O)(=O)c1cccc(C(=O)N/N=C/c2cccc(O)c2O)c1	-7.5	-1.9	6.6	-11.4	0.2	19.8
COc1ccc(OC)c(N2C(=O)[C@@H]3C(c4ccccc4Cl)=NO[C@@H]3C2=O)c1	-2.5	3.0	12.2	0.2	-4.1	52.6*	Bcl-xL conf=15.6;MCL1 inh confirm=37.6
COCC(C)N1C(=O)Cc2c1nc(N)c1c(N)nc(N3CCN(c4ccccc4F)CC3)c(C#N)c21 (stereo not given)	-5.8	1.3	23.0	9.0	0.7	23.4
CC(=O)C1=C(c2ccccc2)OC(N)=C(C#N)C1c1ccccc1C (stereo not given)	9.9	4.4	1.7	-6.7	-0.2	-3.1
CCc1nnc(NC(=O)c2ccc(Cl)nc2)s1	12.5	-2.8	-3.3	-4.0	-0.6	8.8
SMILES	eLon inh	GLD-1 TGE inh	Bcl-xL primary	EBV gp42 block	MEX-5 binding	MCL1 BIM primary	others
Cc1cc(C(=O)OCC(=O)N(C)c2c(N)n(Cc3ccccc3)c(=O)[nH]c2=O)c(C)n1-c1ccccc1	-15.8	-2.1	-0.1	/	/	-3.5
Cc1ccc(C2C(C#N)=C(N)Oc3cc(N)ccc32)cc1 (stereo not given)	-16.4	2.8	8.6	/	-0.8	-4.5
COc1ccc(OC)c2c1C(=O)c1ccccc1C2=O	/	+	+	+	?	+	Bcl-xL conf=+;MCL1 inh confirm=+
O=c1c2ccccc2[nH]c(=S)n1CCCN1CCC(Cc2ccccc2)CC1	-9.1	-3.4	6.2	/	-0.2	10.2
CC(=O)Nc1ccc(NC(=O)C(C)OC(=O)C2CCCCC2)cc1 (stereo not given)	16.9	21.1	18.4	/	/	150.8*	Bcl-xL conf=1.5;MCL1 inh confirm=8.7
COC(=O)\C(C(C)=O)=C(/C=C/C=C/C=C/N(C)C)N(C)C	2.4	19.2	28.2	-101.2	/	49.6*	Bcl-xL conf=15.2;MCL1 inh confirm=-3.4
CC[C@]12c3[nH]c4cc(-c5ccco5)ccc4c3CCN1C(=O)[C@@H](CC(=O)NC(C)(C)C)C[C@@H]2C(=O)N1CCN(C(=O)C2CC2)CC1	3.1	/	/	/	/	/
Cc1cccc(C(=O)N=c2c(C#N)cc3c(=O)n4cccc(C)c4nc3n2Cc2ccco2)c1	-17.2	20.7	43.1*	32.1	-10.4	64.3*	Bcl-xL conf=38.4*;MCL1 inh confirm=31.8
C=CCNC(=O)C1CC(=O)N(c2ccc(OCC(=O)Nc3ccc(Cl)cc3)cc2)C1 (stereo not given)	1.4	7.1	0.4	/	3.2	0.3
O=C(CCNS(=O)(=O)c1ccccc1)OCC(=O)c1ccc(Cl)cc1	-4.3	7.8	-3.7	/	1.4	-3.8
CC12CC3(C)CC(C)(C1)CC(C(=O)NC(=S)N1CCCC1)(C2)C3	8.1	0.1	0.9	2.2	0.5	-0.8
COc1ccccc1NC(=O)Cn1c(O)c(N=NC(=O)c2ccccc2O)c2ccccc21	-7.9	-3.3	8.8	13.7	-0.3	50.1*	Bcl-xL conf=18.6;MCL1 inh confirm=61.6*
COc1cccc(C(C)(O)c2nc(/C=C/c3ccccc3)cs2)c1 (stereo not given)	7.3	/	/	/	/	/
COCCCNC1=C(Cl)C(=O)c2ccccc2C1=O	6.5	2.9	-0.1	-6.3	-3.4	-1.6
NC(=O)C1CCN(C(c2ccccc2F)c2nnnn2Cc2ccco2)CC1 (stereo not given)	0.8	7.9	7.6	-9.3	-1.0	3.2
Nc1nnc(CC(=O)N/N=C/c2cc([N+](=O)[O-])cc(Br)c2O)s1	-6.7	-1.1	8.2	0.3	?	44.1*	Bcl-xL conf=15.8;MCL1 inh confirm=43.3*

Source: PubChem
